Reference: PubChem BioAssay AID1578 (Sanford-Burnham Center for Chemical Genomics, 2009)
In all, about 290,000 compounds went through this assay and about 3,000 (1%) were called active. Rule as the data show it: active = inhibition mostly above about 36% (no sharp cut-off); inactive = mostly below about 34%. Many of the other results were omitted from the sample, so actives are more common in it than they were.

assay: inhibition of NOD1-driven NF-kB reporter – cell-based, luminescence, uHTS, primary screen (AID 1578); settings: NOD1-driven NF-kB luciferase reporter cells, at 4 µM, hits give high values;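 also: HEK-293T reporter cells stimulated with the NOD1 agonist gamma-tri-DAP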

inhibition, active:
CCOC(=O)c1c(C)sc2c1N(C(=O)CCl)c1cc(Cl)ccc1S2 55.3%
CCCCCCCn1c2c(c(=N)c3ccccc31)CCC2 77.4%
O=C(CCl)Nc1cc2[nH]c(=O)[nH]c2cc1Br 72.1%
C/C(=N\Nc1ncc(Cl)cc1Cl)c1ccccn1 103%
CCCN(CCC)C(=O)c1c(NC(=O)CC)sc2c1CCCCC2 50.3%
Oc1ccc2ccccc2c1N=Nc1nccs1 106%
CCOC(=O)N1CCN(C(=O)Cn2nc(C)c3sc4ccccc4c3c2=O)CC1 53.1%
COc1cccc(C2CC(c3cccs3)=NN2S(C)(=O)=O)c1 (configuration not stated) 47.7%
Nc1ccc(-c2cc3ccccc3oc2=O)cc1 63.5%
COc1cccc(/C=N/NC(=O)CSc2cccc3cccnc23)c1 33.4%

inhibition, inactive:
CN(C)CCCN(Cc1cc2cc3c(cc2[nH]c1=O)OCO3)C(=S)Nc1ccccc1 -23.7%
COc1ccccc1Oc1nc(-c2ccccc2)cc(C)c1S(C)(=O)=O -16.2%
O=C(CSc1nnc(CNC(=O)c2ccc(F)cc2)o1)NCCc1ccccc1 -16%
c1csc(-c2ccc(N3CCOCC3)nn2)c1 -11.8%
CC(=O)N/C(=C/c1ccccc1)C(=O)N1CCCCC1 -19.2%
c1csc(-c2nnc(N3CCOCC3)c3ccccc23)c1 2.4%
CC(=O)Nc1cccc(NC(=O)COc2ccccc2C)c1 40.3%
COc1ccccc1-n1cc(-c2ccc(Br)cc2)[nH]c1=S -0.3%
CC(C)(C)c1cc(C(=S)N2CCN(CCO)CC2)cc(C(C)(C)C)c1O 11.9%
CN(C(=O)CSc1ccccc1C(=O)O)C1CCCCC1 -26.5%
Cc1noc(NC(=O)c2cccc(C(F)(F)F)c2)c1Cl -5.6%
CC(CC(=O)NCCc1ccc(F)cc1)c1ccccc1 (configuration not stated) -24.3%
Nc1ccc(Oc2ccc(Br)cc2)cc1 -35.5%
Cc1ccc(SCCC(=O)NCCSCc2ccccc2C)cc1 -35.1%
Cc1[nH]c(=S)c(C#N)c(-c2ccco2)c1C(=O)N(C)C -29.8%
O=C(/C=C/c1cccc([N+](=O)[O-])c1)Nc1ccccc1N1CCOCC1 -27.5%
Cc1cc(C(=O)CSc2nnnn2-c2ccccc2)c(C)n1CCc1ccccc1 -52.2%
COc1cc(OC)c(OC)cc1/C=C/c1cc(C(F)(F)F)[nH]c(=O)n1 -1%
COC(=O)CS(=O)(=O)c1cc(Br)cc2c1N(C(C)=O)CC2 -37.1%
Cc1ccc(C)n1-n1c(C)nc2sc(-c3ccccc3)cc2c1=O -14.6%
Cc1ccc(C(=O)N2CCc3ccccc32)o1 -15.8%
Clc1nc(-c2cccnc2)nc2scc(-c3ccccc3)c12 -5%
Cc1nc(N2CCOCC2)nc(OCCN(C)C)c1[N+](=O)[O-] -6.3%
CCCC(c1nnnn1Cc1cccs1)N1CCN(C2CCCC2)CC1 (configuration not stated) -49.9%
Cc1c(C)n(CC(O)CN(CCO)CCO)c2ccccc12 (configuration not stated) -21.9%
CC(=O)N(C)c1cccc(-c2ccc3nnc(C)n3n2)c1 -5.9%
COc1cccc(C(=O)NCCCNC(=O)c2ccco2)c1 9.1%
CCc1cccc(N(C(=O)c2csnn2)C(C(=O)NC2CCCC2)c2cccnc2)c1 (configuration not stated) -10.2%
Fc1ccc(NC(=S)Nc2ccc(Cl)cc2Cl)cc1 -28.8%
CC(C)CCN1C(=O)c2ccccc2C1C(=O)NCc1cccnc1 (configuration not stated) 7.5%
CCC(=O)N1CCN(c2nc(C)nc3sc(C)c(C)c23)CC1 9.5%
NS(=O)(=O)c1ccc(NCc2cc(Cl)ccc2OCc2ccc(F)cc2)cc1 27.2%
CC(C)C(=O)NC(NC(=S)Nc1ccc(S(N)(=O)=O)cc1)C(Cl)(Cl)Cl (configuration not stated) -3.2%
CCOC(=O)Cc1csc(NC(=O)CN2CCN(CC)CC2)n1 -2.4%
CCc1ccc(CNC(=O)c2ccc(NC(=O)C3=CSCCO3)cc2)cc1 -44.5%
Cc1ccc2[nH]cc(/C=C/c3cc[n+](C)cc3)c2c1 4.2%
CC1(C)Cc2ccccc2-c2nc3n(c(=O)c21)CCS3 -12.8%
O=C1c2ccccc2C(=O)C1c1ccccn1 -8.4%
O=C(CC1S/C(=N/N=C/c2cccnc2)NC1=O)Nc1ccccc1 (configuration not stated) -13.1%
COc1ccc(-n2c(C)cc(C3=NNC(=NC4CC4)SC3)c2C)cc1 -7.5%
CC(C)n1cc(CN2CCC(n3nccc3NC(=O)CCCc3ccccc3)CC2)cn1 -24.8%
CC1=Nc2cc(C(=O)NCC3CCCO3)ccc2Sc2ccc(Br)cc21 (configuration not stated) 8.4%
CC(C)Cn1c(N)c(C(=O)COC(=O)Cc2cccs2)c(=O)n(C)c1=O -8.8%
Cc1cccc(Nc2nc(N)nc(CN3CCN(C)CC3)n2)c1 -6.7%
O=C(Cc1ccc(Cl)cc1)Nc1ccccc1Sc1ccccc1 -16.9%
CN(Cc1ccccc1)c1ncnc2sccc12 32.5%
CCc1ccc2c(CN3CCN(S(=O)(=O)c4ccc5c(c4)OCCO5)CC3)cc(=O)oc2c1 -2.7%
CCC1=Nc2cc(C(=O)NCC3CCCO3)ccc2Sc2ccc(Cl)cc21 (configuration not stated) 1%
CC1CCN(CC2C(=O)O[C@@H]3C[C@@]4(C)CCC[C@H](C)C4=C[C@H]23)CC(C)(C)C1 (some centres not stated) 15.4%
COc1ccc(N=C2NN=C(c3ccc4c(c3)OCCO4)CS2)cc1 -44.7%
COC(=O)Nc1ccc(C)c(NC(=O)OC)c1 -7.3%
C=CCC1(CC=C)CCCN1C(=O)c1cc(COc2cccc(OC)c2)on1 0.2%
COc1cc(OC)cc(C(=O)N[C@H](C(=O)OCc2cc(=O)oc3cc(C)ccc23)C(C)C)c1 -34.2%
O=C(Nc1cccc(-c2cnc3ccccc3n2)c1)c1ccccc1 -0.8%
C=CCNC(=S)N/N=C/c1ccc(-c2cccc([N+](=O)[O-])c2)o1 -8.7%
FC(F)(F)c1cc(-c2ccccc2)nc(N2CCCCC2)n1 8.3%
Cc1oc(-c2ccccc2Cl)nc1CS(=O)CC(=O)NCc1cccs1 (configuration not stated) -13.9%
O=C(O)c1ccc(NS(=O)(=O)c2cccc(S(=O)(=O)c3ccc(Cl)c(Cl)c3)c2)cc1 -30.6%
Cc1ccc(C(=O)NCCn2cc(SCC(=O)Nc3cc(C)on3)c3ccccc32)cc1 -10.3%
Nc1nonc1-n1nnc(C(=O)N/N=C/c2ccc(OCc3ccccc3)cc2)c1COc1ccc(F)cc1 -0.6%
CC(C)NC(=O)CN1C(=O)C(=O)c2ccccc21 15.8%
Fc1ccc(NC(=S)Nc2cccnc2)c(F)c1F -19.1%
CCC(=O)Nc1cc(ON=C(C)C)cc([N+](=O)[O-])c1 -24.6%
COc1cc(/C=N/NC(=O)C(=O)NCc2cccnc2)cc(OC)c1OC -15.5%
O=C1CSc2ccc(S(=O)(=O)CCC(=O)NC3CCCCC3)cc2N1 -26.4%
CC(C)/C=C/CN1CCN(CCCc2ccccc2)C(CCO)C1 (configuration not stated) 45.1%
COc1cc(C(=O)Nc2scc(-c3ccccc3)c2C(=O)O)cc(OC)c1OC -21.1%
CCOC(=O)c1c(NC(=O)CC)sc2c1CCN(Cc1ccccc1)C2 -21.7%
CCCC[C@@H]1CNC(=S)N1CCC12CC3CC(CC(C3)C1)C2 -25.1%
CC(CNC(=O)COc1ccccc1)OC(=O)Nc1cccc(Cl)c1 (configuration not stated) 16.6%
O=C(CCS(=O)(=O)c1ccccc1)Nc1nncs1 3.3%
O=C(O)c1cc(N/N=C/c2ccc3c(c2)OCO3)ccc1Cl -59.6%
O=C(Nc1ccc(OCC(F)(F)C(F)F)cc1)c1ccncc1 -18.2%
COC(=O)Cc1csc(NC(=O)CSc2nnc3ccccn23)n1 -22.5%
O=C1CC(N2CCN(c3ccc(O)cc3)CC2)C(=O)N1c1ccc2c(c1)OCO2 (configuration not stated) -26.7%
Cn1cnc2cc(NC(=O)COc3ccccc3)ccc21 -63.1%
Cc1ccc(C)c(NC(=O)CSc2nnc([C@@H]3CCCN3C(=O)OC(C)(C)C)o2)c1 9.1%
CCC(CC)c1nnc(NC(=O)c2cccc(S(=O)(=O)N3CCc4ccccc43)c2)s1 56.8%
O=c1/c(=C/c2ccccn2)sc2nc3ccccc3n12 -98.1%
CC1CCCN(CC(=O)Nc2ccc(S(=O)(=O)N3CCCCCC3)cc2)C1 (configuration not stated) -8.7%
CC(=O)c1ccc(NC(=O)CCc2nnc3ccc(N4CCC5(CC4)OCCO5)nn23)cc1 -15.6%
O=c1cc(CNC2CCCCC2)c2ccccc2[nH]1 11.2%
